Test [1] concerns the target Serine/threonine-protein kinase PLK3 (Homo sapiens) (UniProt Q9H4B4). As to conditions: at 1 µM; call rule not given here.
Test [2] shares this target. As to conditions: at 10 µM.
Test [3] has as its target T1, cAMP-dependent protein kinase catalytic subunit PRKX (Homo sapiens) (UniProt P51817).
T1 sequence (whole entry): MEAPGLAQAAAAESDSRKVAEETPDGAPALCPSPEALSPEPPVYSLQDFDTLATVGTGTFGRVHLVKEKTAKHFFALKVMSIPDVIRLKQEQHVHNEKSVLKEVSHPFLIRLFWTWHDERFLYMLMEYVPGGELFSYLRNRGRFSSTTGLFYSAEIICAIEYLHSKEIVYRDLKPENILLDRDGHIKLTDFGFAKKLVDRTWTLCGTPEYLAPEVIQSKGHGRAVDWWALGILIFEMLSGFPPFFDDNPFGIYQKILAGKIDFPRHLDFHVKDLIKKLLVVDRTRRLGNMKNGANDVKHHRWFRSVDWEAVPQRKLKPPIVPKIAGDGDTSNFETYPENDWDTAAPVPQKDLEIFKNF
As to conditions: at 1 µM.

Test [4] deals with T1, cAMP-dependent protein kinase catalytic subunit PRKX (Homo sapiens). As to conditions: at 10 µM.
For test [5], the target named is Protein-tyrosine kinase 2-beta (Homo sapiens) (UniProt Q14289). As to conditions: at 1 µM.
The target is the same in test [6]. As to conditions: at 10 µM.
Test [7] concerns the target Receptor-interacting serine/threonine-protein kinase 2 (Homo sapiens) (UniProt O43353). As to conditions: at 1 µM.
Test [8] shares this target. As to conditions: at 10 µM.
The target in test [9] is Rho-associated protein kinase 1 (Homo sapiens) (UniProt Q13464). As to conditions: at 1 µM.
Test [10] shares this target. As to conditions: at 10 µM.
Test [11] concerns the target Rho-associated protein kinase 2 (Homo sapiens) (UniProt O75116). As to conditions: at 1 µM.
The target is the same in test [12]. As to conditions: at 10 µM.
Test [13] concerns the target Proto-oncogene tyrosine-protein kinase receptor Ret (Homo sapiens) (UniProt P07949). As to conditions: at 1 µM.
Test [14] has the same target. As to conditions: at 10 µM.
For test [15], the target named is Macrophage-stimulating protein receptor (Homo sapiens) (UniProt Q04912). As to conditions: at 1 µM.
Sequence of Macrophage-stimulating protein receptor (Homo sapiens) (Q04912 25-304 limits assumed): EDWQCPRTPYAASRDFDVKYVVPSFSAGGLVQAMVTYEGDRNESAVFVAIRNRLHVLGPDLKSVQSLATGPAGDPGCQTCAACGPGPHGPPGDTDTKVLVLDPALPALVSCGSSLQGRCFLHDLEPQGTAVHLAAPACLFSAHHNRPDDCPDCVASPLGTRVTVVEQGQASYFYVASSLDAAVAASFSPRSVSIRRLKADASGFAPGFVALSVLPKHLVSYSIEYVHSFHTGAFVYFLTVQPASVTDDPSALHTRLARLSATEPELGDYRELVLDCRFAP
Sequence of Macrophage-stimulating protein receptor (Homo sapiens) (Q04912 310-1400 limits assumed): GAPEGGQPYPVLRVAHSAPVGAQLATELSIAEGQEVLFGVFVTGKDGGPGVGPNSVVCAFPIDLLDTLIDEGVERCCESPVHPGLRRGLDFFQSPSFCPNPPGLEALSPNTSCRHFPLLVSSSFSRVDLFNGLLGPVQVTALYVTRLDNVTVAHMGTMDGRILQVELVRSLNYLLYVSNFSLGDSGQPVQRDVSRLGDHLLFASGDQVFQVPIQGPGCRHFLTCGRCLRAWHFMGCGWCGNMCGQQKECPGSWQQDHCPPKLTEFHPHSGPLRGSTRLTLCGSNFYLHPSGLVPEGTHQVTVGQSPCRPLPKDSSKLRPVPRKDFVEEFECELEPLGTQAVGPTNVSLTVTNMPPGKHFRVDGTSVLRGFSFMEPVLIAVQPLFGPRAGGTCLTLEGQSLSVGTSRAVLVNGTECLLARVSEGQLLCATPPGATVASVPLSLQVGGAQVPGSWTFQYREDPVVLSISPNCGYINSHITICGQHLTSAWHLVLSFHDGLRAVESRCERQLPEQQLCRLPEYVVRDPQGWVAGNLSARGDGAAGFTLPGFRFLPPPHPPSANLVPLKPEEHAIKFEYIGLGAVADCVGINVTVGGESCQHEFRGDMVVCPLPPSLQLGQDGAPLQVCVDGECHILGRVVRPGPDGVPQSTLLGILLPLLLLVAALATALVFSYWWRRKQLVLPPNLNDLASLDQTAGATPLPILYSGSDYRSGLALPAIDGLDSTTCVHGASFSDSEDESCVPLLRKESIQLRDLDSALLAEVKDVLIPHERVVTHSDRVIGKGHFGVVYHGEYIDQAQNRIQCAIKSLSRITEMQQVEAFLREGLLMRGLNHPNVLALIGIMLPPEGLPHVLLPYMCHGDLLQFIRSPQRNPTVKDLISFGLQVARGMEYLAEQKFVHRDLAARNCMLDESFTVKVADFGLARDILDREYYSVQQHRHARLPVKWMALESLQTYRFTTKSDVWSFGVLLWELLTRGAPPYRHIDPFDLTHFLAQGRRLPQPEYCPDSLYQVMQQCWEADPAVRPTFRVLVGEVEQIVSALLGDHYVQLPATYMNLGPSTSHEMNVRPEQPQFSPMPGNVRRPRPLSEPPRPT
The target is the same in test [16]. As to conditions: at 10 µM.
Test [17] deals with Proto-oncogene tyrosine-protein kinase ROS (Homo sapiens) (UniProt P08922). As to conditions: at 1 µM.
The target is the same in test [18]. As to conditions: at 10 µM.
Test [19] has as its target T2, Tyrosine-protein kinase receptor TYRO3 (Homo sapiens) (UniProt Q06418).
T2 sequence (whole entry): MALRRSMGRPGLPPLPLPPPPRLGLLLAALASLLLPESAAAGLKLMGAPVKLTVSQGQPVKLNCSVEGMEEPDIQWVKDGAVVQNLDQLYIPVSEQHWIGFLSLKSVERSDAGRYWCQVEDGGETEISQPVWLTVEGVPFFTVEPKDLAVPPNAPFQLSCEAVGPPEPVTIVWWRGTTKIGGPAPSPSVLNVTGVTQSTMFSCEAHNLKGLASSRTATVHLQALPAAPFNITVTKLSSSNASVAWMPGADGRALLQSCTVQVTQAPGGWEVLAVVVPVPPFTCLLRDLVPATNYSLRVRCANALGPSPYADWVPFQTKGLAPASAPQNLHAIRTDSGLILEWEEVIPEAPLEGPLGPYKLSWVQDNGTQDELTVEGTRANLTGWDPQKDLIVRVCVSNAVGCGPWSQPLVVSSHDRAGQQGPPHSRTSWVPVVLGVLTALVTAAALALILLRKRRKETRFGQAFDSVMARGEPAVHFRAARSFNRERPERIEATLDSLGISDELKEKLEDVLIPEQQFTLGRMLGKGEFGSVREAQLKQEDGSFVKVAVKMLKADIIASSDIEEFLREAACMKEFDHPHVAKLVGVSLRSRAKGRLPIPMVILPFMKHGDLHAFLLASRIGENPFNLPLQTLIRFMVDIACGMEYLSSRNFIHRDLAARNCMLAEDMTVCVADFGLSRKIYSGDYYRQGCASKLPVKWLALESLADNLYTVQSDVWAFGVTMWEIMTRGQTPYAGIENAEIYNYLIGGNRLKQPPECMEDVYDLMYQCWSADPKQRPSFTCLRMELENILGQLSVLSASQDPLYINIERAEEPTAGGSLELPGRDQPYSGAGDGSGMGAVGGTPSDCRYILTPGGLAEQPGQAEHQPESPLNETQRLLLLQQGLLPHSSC
As to conditions: at 1 µM.

Test [20] has as its target T2, Tyrosine-protein kinase receptor TYRO3 (Homo sapiens). As to conditions: at 10 µM.

Sequence of Rho-associated protein kinase 2 (Homo sapiens) (O75116 whole entry, looked up): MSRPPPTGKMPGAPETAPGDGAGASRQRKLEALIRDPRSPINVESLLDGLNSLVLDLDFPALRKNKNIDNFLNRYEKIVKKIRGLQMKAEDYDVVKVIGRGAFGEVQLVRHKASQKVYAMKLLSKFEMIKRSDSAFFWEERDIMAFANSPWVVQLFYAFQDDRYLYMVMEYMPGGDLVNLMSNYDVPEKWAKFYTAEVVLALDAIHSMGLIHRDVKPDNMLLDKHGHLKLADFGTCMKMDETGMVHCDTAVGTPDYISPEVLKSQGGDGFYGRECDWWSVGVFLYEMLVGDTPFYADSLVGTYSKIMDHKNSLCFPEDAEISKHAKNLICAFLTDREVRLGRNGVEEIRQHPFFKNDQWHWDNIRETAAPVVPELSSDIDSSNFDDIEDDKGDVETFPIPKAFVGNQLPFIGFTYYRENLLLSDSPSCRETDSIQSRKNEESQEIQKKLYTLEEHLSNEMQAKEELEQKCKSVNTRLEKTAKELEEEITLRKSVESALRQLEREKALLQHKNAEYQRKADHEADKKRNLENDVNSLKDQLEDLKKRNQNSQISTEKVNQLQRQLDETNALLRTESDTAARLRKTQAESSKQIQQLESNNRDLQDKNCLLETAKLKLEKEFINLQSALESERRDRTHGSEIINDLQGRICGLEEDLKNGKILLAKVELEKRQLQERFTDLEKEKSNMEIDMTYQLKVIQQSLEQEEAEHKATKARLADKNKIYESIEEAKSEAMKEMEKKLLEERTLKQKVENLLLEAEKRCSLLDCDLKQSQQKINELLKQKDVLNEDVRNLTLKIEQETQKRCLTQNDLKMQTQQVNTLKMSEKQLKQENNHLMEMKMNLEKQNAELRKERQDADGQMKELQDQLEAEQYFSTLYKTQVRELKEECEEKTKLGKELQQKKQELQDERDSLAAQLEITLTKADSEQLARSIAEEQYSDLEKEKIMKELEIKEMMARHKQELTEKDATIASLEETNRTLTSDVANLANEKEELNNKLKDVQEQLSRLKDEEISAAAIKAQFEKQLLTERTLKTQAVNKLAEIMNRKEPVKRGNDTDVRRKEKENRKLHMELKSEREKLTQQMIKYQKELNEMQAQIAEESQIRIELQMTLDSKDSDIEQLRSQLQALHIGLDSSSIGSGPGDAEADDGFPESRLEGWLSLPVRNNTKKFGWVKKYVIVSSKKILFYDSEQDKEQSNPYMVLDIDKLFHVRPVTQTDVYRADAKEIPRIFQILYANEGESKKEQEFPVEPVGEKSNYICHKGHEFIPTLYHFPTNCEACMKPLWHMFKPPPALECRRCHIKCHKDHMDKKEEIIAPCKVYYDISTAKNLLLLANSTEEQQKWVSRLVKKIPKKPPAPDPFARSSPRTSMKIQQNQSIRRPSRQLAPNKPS
Sequence of Receptor-interacting serine/threonine-protein kinase 2 (Homo sapiens) (O43353 whole entry): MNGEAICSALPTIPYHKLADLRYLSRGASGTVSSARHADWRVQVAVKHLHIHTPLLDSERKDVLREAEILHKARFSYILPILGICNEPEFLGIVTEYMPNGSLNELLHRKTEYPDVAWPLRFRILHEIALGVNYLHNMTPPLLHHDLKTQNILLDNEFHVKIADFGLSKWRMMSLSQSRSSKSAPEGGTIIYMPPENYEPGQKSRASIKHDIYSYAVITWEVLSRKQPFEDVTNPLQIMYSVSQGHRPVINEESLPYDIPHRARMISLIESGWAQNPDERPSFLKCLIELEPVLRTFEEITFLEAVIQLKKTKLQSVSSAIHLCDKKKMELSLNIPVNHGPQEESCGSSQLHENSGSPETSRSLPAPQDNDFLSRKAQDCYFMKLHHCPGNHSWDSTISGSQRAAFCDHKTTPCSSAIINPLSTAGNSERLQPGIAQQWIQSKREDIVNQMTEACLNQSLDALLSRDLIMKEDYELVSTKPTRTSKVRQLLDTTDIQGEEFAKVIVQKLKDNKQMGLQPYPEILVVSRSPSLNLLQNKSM
Sequence of Proto-oncogene tyrosine-protein kinase receptor Ret (Homo sapiens) (P07949 whole entry): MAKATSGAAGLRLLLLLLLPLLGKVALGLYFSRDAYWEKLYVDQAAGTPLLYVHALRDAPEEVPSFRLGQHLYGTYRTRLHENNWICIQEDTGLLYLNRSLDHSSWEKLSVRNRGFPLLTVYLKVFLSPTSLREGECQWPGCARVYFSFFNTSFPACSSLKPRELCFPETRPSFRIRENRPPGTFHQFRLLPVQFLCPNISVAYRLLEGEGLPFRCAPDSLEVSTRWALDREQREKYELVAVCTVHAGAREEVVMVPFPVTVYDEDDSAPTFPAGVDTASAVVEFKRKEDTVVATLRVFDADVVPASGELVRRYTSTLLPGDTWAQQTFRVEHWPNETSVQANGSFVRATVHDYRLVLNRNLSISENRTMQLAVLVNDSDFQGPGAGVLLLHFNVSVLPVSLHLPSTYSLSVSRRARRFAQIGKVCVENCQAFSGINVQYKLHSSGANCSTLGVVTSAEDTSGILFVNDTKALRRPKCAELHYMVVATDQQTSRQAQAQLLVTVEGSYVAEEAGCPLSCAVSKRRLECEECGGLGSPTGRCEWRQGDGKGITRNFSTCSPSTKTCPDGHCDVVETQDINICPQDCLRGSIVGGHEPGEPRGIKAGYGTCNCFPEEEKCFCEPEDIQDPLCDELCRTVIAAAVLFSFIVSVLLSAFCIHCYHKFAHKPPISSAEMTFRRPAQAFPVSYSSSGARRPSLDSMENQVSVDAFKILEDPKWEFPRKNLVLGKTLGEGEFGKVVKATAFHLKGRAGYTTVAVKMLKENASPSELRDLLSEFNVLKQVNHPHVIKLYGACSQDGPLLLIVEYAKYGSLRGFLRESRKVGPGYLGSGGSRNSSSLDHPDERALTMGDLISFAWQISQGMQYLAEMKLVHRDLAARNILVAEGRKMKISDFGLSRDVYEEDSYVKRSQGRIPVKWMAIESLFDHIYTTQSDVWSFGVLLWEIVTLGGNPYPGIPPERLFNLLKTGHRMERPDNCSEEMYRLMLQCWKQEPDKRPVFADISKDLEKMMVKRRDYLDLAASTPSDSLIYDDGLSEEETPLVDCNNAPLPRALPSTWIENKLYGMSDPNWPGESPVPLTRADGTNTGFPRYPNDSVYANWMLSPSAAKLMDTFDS
Sequence of Serine/threonine-protein kinase PLK3 (Homo sapiens) (Q9H4B4 whole entry, looked up): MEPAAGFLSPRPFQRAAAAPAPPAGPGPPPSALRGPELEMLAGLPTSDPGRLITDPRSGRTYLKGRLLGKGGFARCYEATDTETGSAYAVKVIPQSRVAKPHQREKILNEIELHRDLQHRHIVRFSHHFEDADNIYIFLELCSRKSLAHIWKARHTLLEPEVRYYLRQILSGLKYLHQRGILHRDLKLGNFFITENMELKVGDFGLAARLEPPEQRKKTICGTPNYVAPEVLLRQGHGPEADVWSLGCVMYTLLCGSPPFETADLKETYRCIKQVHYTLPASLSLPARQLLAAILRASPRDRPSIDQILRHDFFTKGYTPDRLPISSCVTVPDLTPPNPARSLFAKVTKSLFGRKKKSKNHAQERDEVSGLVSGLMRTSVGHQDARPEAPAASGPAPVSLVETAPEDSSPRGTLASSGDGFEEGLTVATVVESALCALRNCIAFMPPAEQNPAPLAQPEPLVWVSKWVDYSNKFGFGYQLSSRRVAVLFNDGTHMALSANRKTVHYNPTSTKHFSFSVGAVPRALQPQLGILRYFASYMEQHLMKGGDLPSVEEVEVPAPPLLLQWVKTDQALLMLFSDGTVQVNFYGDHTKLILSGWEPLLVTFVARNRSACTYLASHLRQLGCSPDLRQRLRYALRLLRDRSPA

For `O=C1NC(=O)c2c1c1c3ccccc3[nH]c1c1[nH]c3cc(Br)ccc3c21`, the residual activity in test [1] is 96% (inactive); in test [2] it was 83%; in test [3], 85%; in test [4], 77%; in test [5], 71%; in test [6], 84%. Moreover, the residual activity came to 92% in test [7]; 93% in test [8]; 112% in test [9]; 93% in [10]; 93% in test [11]; 89% in [12]. The residual activity in test [13] turned out to be 91%; in test [14], 77%; in [15], 79%; in test [16], 83%; in test [17], 102%; in test [18], 96%. The figures for the residual activity in [19] and in [20] were 110% and 98%, respectively.
In the case of `N#CC(C#N)=C(N)/C(C#N)=C/c1ccc(O)cc1`, the residual activity in [1] is 79% (inactive); in [2], 27%; in [3], 99%; in test [4], 100%; in test [5] it was 129%; in test [6] it was 94%. Moreover, the residual activity amounted to 64% in test [8], 100% in [16], 95% in test [17] and 92% in test [18].
For the compound `Cc1cccc(-c2[nH]c(C(C)(C)C)nc2-c2ccc3c(c2)OCO3)n1`, the residual activity in test [1] is 98% (inactive); in test [2], 88%; in test [6] it was 103%; in test [7], 59%; in test [8], 21%; in test [11], 103%. Moreover, the residual activity worked out at 82% in [12]; 98% in [13]; 107% in [14]; 91% in [17]; 94% in [18]; 97% in [19].
Consider `COc1cc2ncnc(Nc3ccc(Oc4ccccc4)cc3)c2cc1OC`, for which the residual activity was 87% (inactive) in test [1]; 95% in [2]; 92% in [3]; 132% in test [4]; 96% in test [5]; 69% in [6]. Also, the residual activity in test [7] is 28%; in test [8], 19%; in test [9], 115%; in test [10], 126%; in test [11], 104%; in [12], 84%. Further, the residual activity in test [13] is 25%; in test [14] it was 7%; in test [15] it was 92%; in test [16], 59%; in test [17], 102%; in [18], 101%. The residual activity came out at 14% in test [19] and 7% in test [20].
Regarding `Oc1c2ccccc2c2c3c(cccc13)N=N2`, the residual activity was 94% (inactive) in [1]; 82% in [2]; 86% in test [3]; 70% in test [4]; 68% in test [5]; 23% in test [6]. Besides, the residual activity in test [7] is 70%; in test [8] it was 52%; in [10] it was 95%; in test [11], 74%; in [12], 39%; in test [13], 43%. Also, the residual activity is 11% in test [14]; 78% in [15]; 51% in test [16]; 93% in [17]; 85% in test [18]; 97% in test [19]. Besides, the residual activity in test [20] turned out to be 81%.
As for `c1ccc(-c2n[nH]cc2-c2ccnc3ccccc23)nc1`, the residual activity in test [1] was 99% (inactive); in test [2], 94%; in test [3], 96%; in test [4] it was 94%; in [5], 109%; in [6], 96%. In addition, the residual activity in [7] was 29%; in [8], 16%; in test [10], 127%; in [11], 93%; in test [12], 76%; in test [13], 104%. Besides, the residual activity came out at 91% in test [14]; 98% in test [17]; 93% in test [18]; 93% in test [19]; 75% in test [20].
In the case of `Cn1nc2c3c(cccc31)C(=O)c1ccccc1-2`, the residual activity in [1] was 100% (inactive); in test [2] it was 90%; in test [3], 72%; in [4], 86%; in [5], 106%; in test [6], 76%. Moreover, the residual activity in test [7] was determined as 89%; in test [8], 89%; in test [10] it was 97%; in test [11] it was 104%; in test [12], 89%; in test [13], 93%. Also, the residual activity in test [14] was 63%; in test [17] it was 97%; in [18] it was 88%; in [19], 96%; in [20] it was 97%.
With `COc1cc2ncc(-c3ccccc3)nc2cc1OC`, the residual activity is 95% (inactive) in test [1]; 93% in test [2]; 88% in test [3]; 76% in [4]; 76% in [6]; 58% in test [8]. In addition, the residual activity came to 94% in test [13]; 92% in test [14]; 98% in [15]; 92% in [16]; 96% in test [19]; 98% in test [20].
